Screens from PubChem BioAssay.
This is a sample that favours compounds with a hit; in the whole collection about 11% have one here.
JMJD2A Tudor inh = blocks the human JMJD2A Tudor domain; O75164; AlphaScreen JMJD2A-Tudor / H3K4me3 peptide binding; Potency, µM (titrated, usually from 114 µM), without a hit: at the highest dose activity change, negative = inhibition, actives largely listed as inhibitors; hit rate 4.4% among 390,000; note: % is set by controls: 0 for no effect and ±100 for the full control effect; nearly all actives have a fitted effect of over 50% in size
Target sequence (O75164 whole entry, looked up, the tested form may be a part): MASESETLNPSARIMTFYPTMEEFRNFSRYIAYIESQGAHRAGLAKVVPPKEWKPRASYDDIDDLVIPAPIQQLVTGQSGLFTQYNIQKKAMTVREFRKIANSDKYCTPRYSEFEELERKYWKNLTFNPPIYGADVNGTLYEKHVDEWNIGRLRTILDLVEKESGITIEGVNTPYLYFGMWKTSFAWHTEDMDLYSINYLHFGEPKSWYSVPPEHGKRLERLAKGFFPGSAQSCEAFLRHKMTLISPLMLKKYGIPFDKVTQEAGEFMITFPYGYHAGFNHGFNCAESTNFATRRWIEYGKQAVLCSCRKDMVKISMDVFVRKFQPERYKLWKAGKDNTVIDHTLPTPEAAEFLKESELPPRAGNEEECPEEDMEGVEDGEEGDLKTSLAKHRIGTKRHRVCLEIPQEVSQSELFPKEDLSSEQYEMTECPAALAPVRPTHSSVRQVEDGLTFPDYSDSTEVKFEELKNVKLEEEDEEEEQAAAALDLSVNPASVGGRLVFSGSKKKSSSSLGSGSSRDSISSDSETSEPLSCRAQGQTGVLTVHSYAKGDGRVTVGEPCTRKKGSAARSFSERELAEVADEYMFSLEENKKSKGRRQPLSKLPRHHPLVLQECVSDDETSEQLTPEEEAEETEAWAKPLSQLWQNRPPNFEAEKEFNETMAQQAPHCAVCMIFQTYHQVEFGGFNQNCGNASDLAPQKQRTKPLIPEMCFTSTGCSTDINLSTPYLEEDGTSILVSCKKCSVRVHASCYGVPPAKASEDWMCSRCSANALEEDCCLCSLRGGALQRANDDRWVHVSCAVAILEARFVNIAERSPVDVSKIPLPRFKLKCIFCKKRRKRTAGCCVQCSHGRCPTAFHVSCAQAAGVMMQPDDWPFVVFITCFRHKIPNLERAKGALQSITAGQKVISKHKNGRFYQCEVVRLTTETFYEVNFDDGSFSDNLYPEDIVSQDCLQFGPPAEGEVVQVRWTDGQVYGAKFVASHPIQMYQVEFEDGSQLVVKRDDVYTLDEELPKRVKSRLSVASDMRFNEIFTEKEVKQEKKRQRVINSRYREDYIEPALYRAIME
L3MBTL1 inh = blocks human L3MBTL1; hit rate 0.66% among 230,000; AlphaScreen L3MBTL1–H3K9me1 peptide binding; Potency, µM (doses to about 57.1 µM), for the others: top-dose activity, negative = inhibition, most hits filed as inhibitors; Q9Y468; note: % is set by controls: 0 for no effect and ±100 for the full control effect; nearly all actives have a fitted effect of over 60% in size
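AlphaScreen assay: L3MBTL1 (50 nM final) was preincubated 30 min at room temperature with biotinylated H3(1-15)K9me1 peptide (75 nM final), then 30 min with library compounds; streptavidin donor and nickel chelate acceptor beads (10 ug/mL final) added, 30 min dark.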
HP1b chromo inh = blocks HP1-beta chromodomain binding to methylated histone tails. Potency, µM (highest dose often 114 µM), without a hit: top-dose activity change, negative = inhibition, hits mostly inhibitors. hit rate 0.56% among 390,000. AlphaScreen HP1-beta / biotin-H3K9me3 peptide binding; note: nearly all actives have a fitted effect of over 70% in size
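HP1-beta protein (50 nM final) preincubated 30 min at room temperature with biotinylated H3(1-18)K9me3 peptide (50 nM) in PBS pH 7.4, 0.01% Tween-20, then compound added for 30 min. AlphaScreen streptavidin donor/nickel chelate acceptor beads (10 ug/mL final), 30 min dark, luminescence read.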
BAZ2B block = BAZ2B (human) inhibition; Q9UIF8; AlphaScreen BAZ2B-H3K14Ac peptide displacement; Potency, µM (titrated, usually from 114 µM), for the others: at the highest dose activity change, negative = inhibition, usual class: inhibitors; hit rate 4.4% among 360,000; AID 504333; note: % is set by controls: 0 for no effect and ±100 for the full control effect; nearly all actives have a fitted effect of over 60% in size
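AlphaScreen displacement: compounds (up to 110uM) incubated 30 min at room temperature with a preformed 50 nM BAZ2B/50 nM biotinylated H3K14Ac peptide complex in PBS pH 7.4 with Tween-20. Donor and acceptor beads at 10 ug/mL final added, 20 min light-protected before reading.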
G9a inh = inhibitors of human histone lysine methyltransferase G9a. AID 504332. G9a H3K9 monomethylation, AlphaScreen, 2 h. Potency, µM (doses to about 102 µM), inactives show at the top dose activity, negative = inhibition, most hits filed as inhibitors. hit rate 8.8% among 350,000. Q96KQ7; note: % is set by controls: 0 for no effect and ±100 for the full control effect; nearly all actives have a fitted effect of over 75% in size
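AlphaScreen detection with an anti-monomethyl H3K9 antibody quantified product after a 2 h room-temperature reaction containing 500 nM biotinylated H3K9 peptide, 20 µM SAM and 20 nM enzyme, which had been preincubated 15 min with compound.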
* marks the source's active call; other numbers are inactive results; ? = inconclusive; · = not tested or not shown; ! = a repeat was not active; [ ] = remark or other dose. Calls come from the whole dose curve; as a rule, active = well fitted inhibition curve with a large enough effect; inconclusive = small, poorly fitted or top-dose-only effect; inactive = no such curve, though single readings can be large or run the other way. Potency is the fitted concentration of half-maximal effect.

SMILES	JMJD2A Tudor inh	L3MBTL1 inh	HP1b chromo inh	BAZ2B block	G9a inh
O=[S+]([O-])(c1ccc(N2CCOCC2)nc1)N1CCN([S+](=O)([O-])c2c(F)cccc2F)CC1	-20.5%	·	·	·	·
O=C(N/C=C/c1ccco1)OCc1ccccc1	-30.6%	-11.7%	35.3%	?	50.1µM*
Cc1ccc(C(C)(C)c2ccc(C)cc2)cc1	·	·	·	·	15.8%[12.7 µM]
COc1cccc(-n2c(SCC(=O)O)nnc2-c2cccnc2)c1	-18.2%	-4.0%	31.4%	1.1%	56.2µM*
CCn1c(SCCC(=O)O)nnc1-c1cccnc1	-17.1%	2.3%	20.8%	-5.6%	44.7µM*
CN(C)CCO[C@](C)(c1ccccc1)c1ccccn1	·	·	·	·	15.5%[21.5 µM]
C=CCOC(=O)c1cc(-c2ccc(/C=C3\C(=O)NC(=O)C(C#N)=C3C)o2)ccc1Cl	50.1µM*	·	-96.6%	35.5µM*	8.91µM*
COc1ccc(-c2cnnn2-c2ccc(NC(=O)/C=C/c3ccc(OC)c(OC)c3)cc2)cc1	-19.0%	-14.4%	?	-3.5%	50.1µM*
O=C(O)C1NCCc2ccccc21 (stereo not given)	?	7.9%	-13.4%	?	39.8µM*
COc1ccc(-n2c(C)nc3cc(C(=O)NC4CCCC4)ccc32)cc1	6.7%	·	-1.7%	-8.0%	-19.1%[59 µM]
N#CC(C#N)=C1NC2(CCCCC2)Cc2ccccc21	-15.9%	-0.9%	15.7%	-15.5%	13.7%
N#Cc1c(N2CCN(C(=O)c3ccco3)CC2)nc(-c2ccccc2)c2c1CCCC2	-14.1%	-5.0%	14.0%	-10.7%	-33.4%[59 µM]
Cc1cc2c(cc(C(=O)OC(C(=O)NCC3CCCO3)C(C)C)n2C)o1 (stereo not given)	-29.6%	-0.9%	-8.8%	-11.7%	-8.5%
COc1ccc(N2CCN(CC(=O)Nc3ncc(C)s3)CC2)cc1	-29.5%	·	0.4%	-12.0%	13.9%[2.33 µM]
O=C(Nc1cccc(Cl)c1)Nc1cccc(Cl)c1	18.2%	8.5%	40.1%	12.4%	17.2%[59 µM]
COc1ccc(NC2CCCN(C(=O)c3csc(C(C)C)n3)C2)cc1 (stereo not given)	-18.5%	·	46.4%	-16.1%[57.1 µM]	-17.0%
c1ccc(CNC2=NCCCC2)cc1	?	-0.2%	?	?	14.1µM*
Cc1cc(=O)n(CC(=O)N2CCCc3ccccc32)c2c1c(C)nn2-c1cccc(F)c1	-12.0%	·	3.7%	-4.8%	12.5%[59 µM]
COc1ccccc1OCCOCCOc1ccccc1Cl	57.5%	31.4%	124.0%	79.4%	49.1%[59 µM]
CC1Cc2ccccc2N1C(=O)CSc1ncccc1C(=O)O (stereo not given)	-11.5%	-2.0%	17.5%	-3.7%	79.4µM*
CCOC(=O)[C@H](CCc1ccccc1)N[C@@H](C)C(=O)N1CCC[C@@H]1C(=O)O	20µM*	6.5%	-4.2%	?	20µM*
CCOC(=O)CC(c1ccc([N+](=O)[O-])cc1)n1c(C)ccc1C (stereo not given)	-33.7%	-3.8%[11.4 µM]	?	44.7µM*	?
Cc1nc(CN(C)c2ncnc3ccc(-c4ccc5c(c4)OCO5)cc23)cs1	89.1µM*	·	·	·	·
O=C(c1ccccc1)N1CCN(Cc2cccc(Oc3ccccc3)c2)CC1	39.8µM*	0.1%	-10.9%	50.1µM*	15.8µM*
O=S(=O)(c1cccc(Cl)c1)c1nnn2c1nc(NCc1ccc3c(c1)OCO3)c1sccc12	-28.2%	·	-18.8%	-33.2%	-19.6%[59 µM]
SMILES	JMJD2A Tudor inh	L3MBTL1 inh	HP1b chromo inh	BAZ2B block	G9a inh
COC(CC(=O)NNC(=S)Nc1ccc(Cl)cc1)OC	-17.4%	?	29.9%	18.9%	0.5%
Oc1ccc(N=Cc2ccc(OCc3ccccc3)cc2)cc1	?	?	?	?	2.51µM*
CO/N=C\CC(=O)Nc1ccc(F)cc1	-13.8%	0.5%	?	10.8%	6.5%[12.7 µM]
CC(=O)NC(c1ccc2ccccc2c1)c1ccc2cccnc2c1O (stereo not given)	25.1µM*	?	31.1%	28.2µM*	-38.4%
Clc1ccc(OCc2nn3c(C4CCCCC4)nnc3s2)cc1	-25.4%	-2.9%	-20.5%	-0.7%	8.91µM*
Cc1cc(SCC(=O)NCC(c2cccs2)N2CCOCC2)c(C)cc1Br (stereo not given)	-8.2%	-2.8%	29.7%	4.0%	3.3%[12.7 µM]
O=C(C[n+]1ccc(-c2cc(C(=O)Nc3cccc(C(F)(F)F)c3)c3ccccc3n2)cc1)c1cccc([N+](=O)[O-])c1	-15.1%	?	?	·	50.1µM*
O=c1[nH]nc(SCc2nc3ccccc3s2)n1C1CC1	-16.3%	21.2%	23.5%	-5.9%	7.94µM*
CCOc1cccc(OCCOCCN(C)Cc2ccccc2)c1	-4.2%	·	21.4%	1.9%	-4.6%[12.7 µM]
NC(=S)N/N=C/c1ccc(-c2cc(Cl)ccc2Cl)o1	?	·	-9.2%	-2.4%	-5.7%
C/C(=N\NC(=O)c1ccc(N(C)C)cc1)c1cccnc1	-17.9%	·	38.6%	?	25.1µM*
Cc1ccc(C(=O)/C=C/c2cn(CC(O)CN3CCCCCC3)c3ccccc23)cc1 (stereo not given)	50.1µM*	·	-20.9%	?	?
Cc1cccc(NC(=O)CN2CCN(C(=O)CN3C(=O)NC4(CC(C)CC(C)(C)C4)C3=O)CC2)c1C (stereo not given)	-1.3%	·	33.8%	·	·
COCc1cc(CN2CCCC(C(=O)Nc3ccc(-c4ccco4)cc3)C2)ccc1OC (stereo not given)	?	·	?	?	8.91µM*
CCCOc1ccc(CNC(=O)C(CC)n2nc(C)c3sc4ccccc4c3c2=O)cc1 (stereo not given)	-8.6%	·	40.9%	-17.9%	-26.5%[59 µM]
CC1(C)Cc2c(c(=S)nc(-c3ccccc3)n2Cc2cccnc2)CO1	-2.2%	1.0%	24.5%	-11.5%	35.5µM*
CC(=O)Oc1oc(-c2ccccc2)nc1C=Nc1ccc(N(C)C)cc1	-15.7%	1.3%	17.4%	0.7%	-3.7%
O=C1C(C2=C(O)c3ccccc3C2=O)=Nc2ccccc21	31.6µM*	?	?	39.8µM*	·
Cc1ccccc1C(=O)N1CCN(CCc2ccccn2)CC1	1.0%	·	45.2%	-3.5%	6.6%[59 µM]
Cn1c(N)c(C(=O)CN2CCc3ccccc3C2)c(=O)n(C)c1=O	3.4%	-1.0%	31.1%	-11.6%	8.91µM*
N#CCSCC(=O)Nc1ccc(Br)cc1	-13.7%	·	10.7%	11.2%	10.5%[2.33 µM]
COCCn1c(NC(=S)NC(=O)C23CC4CC(CC(C4)C2)C3)cc(=O)[nH]c1=O	-5.1%[11.4 µM]	·	24.1%	-13.9%	7.3%[59 µM]
O=C(NCCCc1cnc[nH]1)NCCCN(Cc1ccc(Cl)c(Cl)c1)c1ccc(Br)cn1	50.1µM*	·	·	·	·
COC(=O)c1cc(CC(=O)c2ccc(O)cc2O)c(C)o1	-12.8%	-2.2%	17.3%	?	94.7%[59 µM]
COc1ccc(NC(=O)/C(C#N)=C/c2ccc(-c3ccc(Cl)c(C(=O)O)c3)o2)cc1	?	16.1%	-0.3%	1.3%	·
CCCc1nnc(SCC(=O)O)n1CC	-4.4%[11.4 µM]	·	60.4%	-21.6%	-21.6%
